# A number with no mark means an inactive call. Records with an inconclusive call do not appear. Entries that show only a call come without a potency. Calls of active or inactive are those of the source. Unless noted, calls come from the whole dose curve.
# Assays:
# [1] = Nuclear factor erythroid 2-related factor 2/antioxidant responsive element (Nrf2/ARE) small molecule agonists: qHTS cell viability counter screen in human keratinocytes (AID 1919968; active = well fitted curve in the direction sought with a large enough effect in the repeat runs; an effect the other way counts as inactive or inconclusive; note: nearly all actives have a fitted effect of over 55% in size; note: potency is the fitted concentration of half-maximal effect)
# Summary of the method: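 In human HaCaT keratinocytes stably expressing an ARE-driven luciferase, compound exposure lasted 23 h at 37 C under 5% CO2. Viable cells are quantified with a protease-based fluorogenic reagent (CellTiter-Fluor) read 1 h after addition.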
# [2] = molecular target: KiSS-1 receptor (Homo sapiens) (UniProt Q969F8); test: Human kisspeptin (KISS1R) small molecule agonists, calcium flux assay in KISS1R-HEK293 cells (AID 1920064; active = well fitted curve in the direction sought with a large enough effect in the repeat runs; an effect the other way counts as inactive or inconclusive)
# Summary of the method: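 Concentration-response testing used 15 concentrations in triplicate on human KISS1R-expressing HEK293 cells. Calcium-dependent fluorescence (Ex/Em 480/540) was followed kinetically for 3 min after compound transfer.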
# [3] = G protein-coupled receptor (GPCR) small molecule agonists, calcium flux assay: HEK293 wild type cell line counter screen (AID 1920065)
# Summary of the method: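 Fluorescence intensity signals activation. After overnight (18 h) culture and a 1 h calcium dye load at 37 C, compounds are added by pin tool and the plate read at 480/540 nm for 3 min in 1 s steps.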
# [4] = p53 small molecule agonists, cell-based qHTS assay with human liver microsomes (AID 1963577);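 note: p53 response element beta-lactamase reporter cells with liver microsomes plus NADPH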
# Summary of the method: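 p53RE-bla cells; 5 h settle, 37 C/5% CO2; cpd + HLM 0.5 mg/mL + NADPH 0.5 mg/mL (final); 16 h 37 C; LiveBLAzer 2 h RT dark; fluorescence readout.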
# [5] = p53 small molecule agonists, cell-based qHTS assay with rat liver microsomes (AID 1963578)
# Summary of the method: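 Rat liver microsome activation: microsomes 0.5 mg/mL, NADPH 0.5 mg/mL final; p53RE-bla cells, 16 h 37 C; LiveBLAzer readout, 2 h RT dark.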
# [6] = p53 small molecule agonists, cell-based qHTS assay with human liver microsomes: qHTS cell viability counter screen (AID 1963579); note: nearly all actives have a fitted effect of over 45% in size
# Summary of the method: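 Luminescent CellTiter-Glo read-out, 30 min at room temperature, gauged cytotoxicity in p53RE-bla cells exposed 16 h at 37 C to DMSO-dissolved compounds with metabolic activation by human liver microsomes and NADPH, each 0.5 mg/mL final.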
# [7] = p53 small molecule agonists, cell-based qHTS assay with rat liver microsomes: qHTS cell viability counter screen (AID 1963580); note: nearly all actives have a fitted effect of over 45% in size
# Summary of the method: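 Cytotoxicity counter screen: intracellular ATP read by CellTiter-Glo luminescence in the p53 reporter wells. HCT-116 p53RE-bla cells were treated for 16 h at 37 C alongside rat liver microsomes and NADPH, each 0.5 mg/mL final.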
# [8] = p53 small molecule agonists, cell-based qHTS assay: qHTS cell viability counter screen (AID 1963581); note: nearly all actives have a fitted effect of over 45% in size
# Summary of the method: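 Luminescence from CellTiter-Glo, reflecting ATP content, serves as the cytotoxicity measure; it is taken after the 2 h reporter substrate step in HCT-116 p53RE-bla cells dosed for 16 h at 37 C.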
# [9] = p53 small molecule agonists, cell-based qHTS assay (AID 1963582; active = well fitted activation curve with a large enough effect in the signal ratio in the repeat runs, not every such curve was filed as active; the % refers to the signal ratio)
# Summary of the method: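 After plating, p53RE-bla cells sat 5 h in the incubator; compounds or DMSO vehicle were pinned in; a 16 h incubation at 37 C followed; FRET substrate was added and, 2 h later at RT, fluorescence was measured.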
# [10] = molecular target: 5-hydroxytryptamine receptor 2A (Homo sapiens) (UniProt P28223); test: 5-hydroxytryptamine receptor 2A (HTR2A) small molecule antagonists, cell-based qHTS assay (AID 1963586); note: nearly all actives have a fitted effect of over 45% in size; note: potency is the fitted concentration of half-maximal effect
# Summary of the method: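 CHO cells stably expressing human HTR2A were plated for 18 h at 37 C, then loaded with calcium dye for 1 h. Compounds were preincubated 5 min at room temperature before DOI (4 nM solution) was added. Kinetic fluorescence was read for 3 min.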
# [11] = molecular target: 5-hydroxytryptamine receptor 2A (Homo sapiens) (UniProt P28223); test: 5-hydroxytryptamine receptor 2A (HTR2A) small molecule agonists, cell-based qHTS assay (AID 1963587); note: nearly all actives have a fitted effect of over 30% in size; note: potency is the fitted concentration of half-maximal effect
# Summary of the method: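 Kinetic calcium-flux fluorescence (2 min, 1 sec intervals) after compound addition in agonist mode. HTR2A-CHO cells were cultured 18 h, then dye-loaded 1 h at 37 C.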
# [12] = molecular target: Muscarinic acetylcholine receptor M1 (Homo sapiens) (UniProt P11229); test: Cholinergic receptor muscarinic 1 (CHRM1) small molecule antagonists, cell-based qHTS assay (AID 1963588); note: nearly all actives have a fitted effect of over 40% in size; note: potency is the fitted concentration of half-maximal effect
# Summary of the method: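 Compounds were tested at 15 concentrations in three independent runs. Dye-loaded CHRM1-CHO cells were exposed 5 min at room temperature before stimulation by acetylcholine added at 50nM. Intracellular calcium was read kinetically on FDSS for 3 min.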
# [13] = molecular target: Muscarinic acetylcholine receptor M1 (Homo sapiens) (UniProt P11229); test: Cholinergic receptor muscarinic 1 (CHRM1) small molecule agonists, cell-based qHTS assay (AID 1963589); note: nearly all actives have a fitted effect of over 35% in size
# Summary of the method: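 Fluorescent calcium dye reports M1 activation in stably transfected CHO cells. Compounds, 15 concentrations, added after 1 h dye loading at 37 C; kinetic reading at 1 sec intervals.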
# [14] = cAMP Responsive Elements (CRE) small molecule agonists, cell-based qHTS assay (AID 1963590)
# Summary of the method: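 Compound exposure lasted 3 h at 37 C/5% CO2 in CRE-bla HEK 293T cells grown in assay medium with 10% dialyzed FBS and 25 mM HEPES. Reporter signal came from LiveBLAzer B/G FRET substrate, 2 h, room temperature.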
# [15] = cAMP Responsive Elements (CRE) small molecule antagonists, cell-based qHTS assay (AID 1963591; active = well fitted inhibition curve with a large enough effect in the signal ratio in the repeat runs, not every such curve was filed as active; the % refers to the signal ratio)
# Summary of the method: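 Stimulation used NKH477 at a final 0.25 uM for 3 h in compound-treated CRE-bla HEK293T cells, seeded 18 h beforehand. Reporter activity was measured with LiveBLAzer B/G FRET substrate after 2 h at room temperature.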
# [16] = molecular target: Beta-2 adrenergic receptor (Homo sapiens) (UniProt P07550); test: Adrenergic beta2 receptor (ADRB2) small molecule agonists, cell-based qHTS assay (AID 1963593);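 note: CHO cells stably overexpressing human ADRB2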
# Summary of the method: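 CHO cells stably over-expressing ADRB2 were plated overnight at 37C, then dosed with compounds plus a stimulation mix containing 100uM IBMX and 25uM Ro-20-1724 for 0.5hr at room temperature. cAMP was measured by HTRF competition, 1hr.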
# [17] = molecular target: D(2) dopamine receptor (Homo sapiens) (UniProt P14416); test: Dopamine D2 receptor (DRD2) small molecule agonists, cell-based qHTS assay (AID 1963594); note: nearly all actives have a fitted effect of over 35% in size
# Summary of the method: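 cAMP accumulation in DRD2-HEK293 cells measured by HTRF after 1 h detection; compounds added 10 min before NKH477 (200nM […]) forskolin-analogue stimulation, 30 min at room temperature, with Ro20-1724 present at 0.1 mM final.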
# [18] = molecular target: D(2) dopamine receptor (Homo sapiens) (UniProt P14416); test: Dopamine D2 receptor (DRD2) small molecule antagonists, cell-based qHTS assay (AID 1963595; active = well fitted inhibition curve with a large enough effect in the signal ratio in the repeat runs, with a control signal flat; the % refers to the signal ratio; note: potency is the fitted concentration of half-maximal effect)
# Summary of the method: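 HTRF cAMP read-out at 665 and 620 nm emission (340 nm excitation). Antagonist mode: compounds were tested against 12 nM quinpirole in DRD2-HEK293 cells, with 200 nM NKH477 raising cAMP and 0.1 mM Ro20-1724 blocking its breakdown.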
# [19] = molecular target: Beta-2 adrenergic receptor (Homo sapiens) (UniProt P07550); test: Adrenergic beta2 receptor (ADRB2) small molecule antagonists, cell-based qHTS assay (AID 1963592); note: series mostly up to about 92 µM; nearly all actives have a fitted effect of over 50% in size
# Summary of the method: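 Assay format: CHO-ADRB2 cells, 18-20hr seeding at 37C/5% CO2, then compound plus 1nM isoproterenol agonist mix for 0.5hr RT. Homogeneous time-resolved fluorescence cAMP detection after 1hr, expressed as 665/615 nm ratio.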
# [20] = Nuclear factor erythroid 2-related factor 2/antioxidant responsive element (Nrf2/ARE) small molecule agonists: luciferase reporter gene qHTS assay in human keratinocytes (AID 1919969); note: nearly all actives have a fitted effect of over 35% in size
# Sequence of KiSS-1 receptor (Homo sapiens) (Q969F8 whole entry, looked up): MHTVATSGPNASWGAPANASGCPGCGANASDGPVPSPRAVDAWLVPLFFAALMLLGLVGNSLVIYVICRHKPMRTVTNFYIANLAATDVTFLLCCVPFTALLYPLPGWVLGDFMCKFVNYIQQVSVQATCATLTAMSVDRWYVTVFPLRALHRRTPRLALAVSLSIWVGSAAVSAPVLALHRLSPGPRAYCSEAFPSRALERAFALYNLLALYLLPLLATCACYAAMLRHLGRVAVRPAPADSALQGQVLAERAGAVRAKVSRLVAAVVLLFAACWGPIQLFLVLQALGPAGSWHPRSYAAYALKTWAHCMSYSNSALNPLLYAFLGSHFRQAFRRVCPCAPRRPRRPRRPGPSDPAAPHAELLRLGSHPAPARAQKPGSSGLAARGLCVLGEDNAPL
# Sequence of Muscarinic acetylcholine receptor M1 (Homo sapiens) (P11229 whole entry, looked up): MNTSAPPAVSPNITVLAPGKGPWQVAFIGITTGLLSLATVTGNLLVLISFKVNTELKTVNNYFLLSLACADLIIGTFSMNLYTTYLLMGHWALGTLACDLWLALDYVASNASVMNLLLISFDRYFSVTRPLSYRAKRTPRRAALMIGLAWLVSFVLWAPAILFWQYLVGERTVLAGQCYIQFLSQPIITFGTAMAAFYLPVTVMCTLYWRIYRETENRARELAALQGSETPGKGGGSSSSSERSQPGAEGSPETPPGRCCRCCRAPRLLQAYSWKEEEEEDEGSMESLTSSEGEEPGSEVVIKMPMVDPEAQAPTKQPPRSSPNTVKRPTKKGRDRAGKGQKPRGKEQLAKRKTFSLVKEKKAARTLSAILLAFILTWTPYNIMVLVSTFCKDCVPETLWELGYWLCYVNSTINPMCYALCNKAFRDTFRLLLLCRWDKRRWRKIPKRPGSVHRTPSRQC
# Sequence of D(2) dopamine receptor (Homo sapiens) (P14416 whole entry, looked up): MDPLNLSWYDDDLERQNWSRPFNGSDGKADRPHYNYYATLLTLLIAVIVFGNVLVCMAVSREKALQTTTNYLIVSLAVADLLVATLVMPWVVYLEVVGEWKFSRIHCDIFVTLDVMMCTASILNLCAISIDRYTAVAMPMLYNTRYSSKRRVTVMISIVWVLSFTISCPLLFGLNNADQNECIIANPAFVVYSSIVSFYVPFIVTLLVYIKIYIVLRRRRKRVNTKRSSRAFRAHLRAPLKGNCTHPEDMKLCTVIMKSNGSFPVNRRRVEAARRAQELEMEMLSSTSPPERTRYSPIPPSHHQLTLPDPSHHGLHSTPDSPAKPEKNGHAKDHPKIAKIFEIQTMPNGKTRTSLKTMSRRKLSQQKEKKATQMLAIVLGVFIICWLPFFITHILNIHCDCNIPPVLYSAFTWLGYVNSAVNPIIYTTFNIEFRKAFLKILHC
# Sequence of Beta-2 adrenergic receptor (Homo sapiens) (P07550 whole entry, looked up): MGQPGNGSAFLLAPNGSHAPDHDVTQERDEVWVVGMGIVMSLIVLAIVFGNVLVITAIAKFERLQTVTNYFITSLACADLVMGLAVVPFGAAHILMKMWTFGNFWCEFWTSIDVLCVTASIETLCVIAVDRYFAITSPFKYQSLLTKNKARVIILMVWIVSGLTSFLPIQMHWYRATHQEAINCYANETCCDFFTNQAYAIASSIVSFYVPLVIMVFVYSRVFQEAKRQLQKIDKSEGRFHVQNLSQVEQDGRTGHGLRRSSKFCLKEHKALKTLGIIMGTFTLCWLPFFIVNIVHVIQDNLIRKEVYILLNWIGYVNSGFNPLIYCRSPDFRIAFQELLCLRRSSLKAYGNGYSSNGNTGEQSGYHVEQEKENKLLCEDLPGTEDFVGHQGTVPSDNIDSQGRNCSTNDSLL
# Sequence of 5-hydroxytryptamine receptor 2A (Homo sapiens) (P28223 whole entry, looked up): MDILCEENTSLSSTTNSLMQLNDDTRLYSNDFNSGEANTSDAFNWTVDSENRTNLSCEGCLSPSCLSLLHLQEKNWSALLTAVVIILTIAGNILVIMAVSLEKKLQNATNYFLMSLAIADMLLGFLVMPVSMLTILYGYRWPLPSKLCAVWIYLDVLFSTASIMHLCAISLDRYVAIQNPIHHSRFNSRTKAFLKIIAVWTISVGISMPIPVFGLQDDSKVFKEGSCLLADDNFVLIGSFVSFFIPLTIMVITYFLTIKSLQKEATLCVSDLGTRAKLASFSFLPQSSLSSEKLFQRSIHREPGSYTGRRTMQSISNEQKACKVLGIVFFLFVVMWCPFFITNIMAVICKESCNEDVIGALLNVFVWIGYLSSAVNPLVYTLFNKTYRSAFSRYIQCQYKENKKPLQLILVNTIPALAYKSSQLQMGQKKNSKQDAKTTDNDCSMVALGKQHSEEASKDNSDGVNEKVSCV
compound,measurement,setting,value
COc1ccc(OC)c(N=Nc2c(O)ccc3ccccc23)c1,Potency,[1],27.3 µM (active)
same,outcome,[2],inactive
same,outcome,[3],inactive
same,Potency,[4],inactive
same,Potency,[5],inactive
same,Potency,[6],inactive
same,Potency,[7],inactive
same,Potency,[8],inactive
same,Potency,[9],inactive
same,Potency,[10],inactive
same,Potency,[11],4.36 µM (active)
same,Potency,[12],inactive
same,Potency,[13],inactive
same,Potency,[14],inactive
same,Potency,[15],inactive
same,Potency,[16],inactive
same,Potency,[17],inactive
same,Potency,[18],inactive
CCC(=O)CC(C)CC (stereo not drawn),"activity change, negative = cytotoxicity",[1],1.61% [at 0.349 µM]
same,activation,[2],-1.52% [at 0.29 µM]
same,activation,[3],-0.478% [at 0.217 µM]
same,activation,[4],-0.0354% [at 0.249 µM]
same,activation,[5],-2.6% [at 0.249 µM]
same,"activity change, negative = cytotoxicity",[6],-9.86% [at 0.249 µM]
same,"activity change, negative = cytotoxicity",[7],1.72% [at 0.249 µM]
same,"activity change, negative = cytotoxicity",[8],22.9% [at 0.249 µM]
same,activation,[9],5.1% [at 0.249 µM]
same,"activity, negative = inhibition",[10],14.6% [at 0.233 µM]
same,activation,[11],6.03% [at 0.292 µM]
same,"activity, negative = inhibition",[12],-17.2% [at 0.232 µM]
same,activation,[13],0.0292% [at 0.29 µM]
same,activation,[14],0.0521% [at 0.349 µM]
same,"activity change, negative = inhibition",[15],1.08% [at 0.349 µM]
same,"activity change, negative = inhibition",[19],7.63% [at 0.349 µM]
same,activation,[17],-3.53% [at 0.349 µM]
same,"activity change, negative = inhibition",[18],8.77% [at 0.348 µM]
CN1CCN(C2=Nc3ccccc3Sc3ccc(Cl)cc32)CC1,Potency,[1],inactive
same,Potency,[20],inactive
same,outcome,[3],inactive
same,Potency,[4],inactive
same,Potency,[5],inactive
same,Potency,[7],inactive
same,Potency,[9],inactive
same,Potency,[10],0.0818 µM (active)
same,Potency,[13],inactive
same,Potency,[19],inactive
same,Potency,[17],inactive
same,Potency,[18],5.96 µM (active)
Nc1ccc(Cl)cc1[N+](=O)[O-],Potency,[1],inactive
same,outcome,[2],inactive
same,outcome,[3],inactive
same,Potency,[4],inactive
same,Potency,[5],inactive
same,Potency,[6],inactive
same,Potency,[7],inactive
same,Potency,[8],inactive
same,Potency,[9],inactive
same,Potency,[10],inactive
same,Potency,[11],inactive
same,Potency,[12],inactive
same,Potency,[13],inactive
same,Potency,[14],inactive
same,Potency,[15],inactive
same,Potency,[19],inactive
same,Potency,[18],inactive
CCN(CC)CCOC(=O)C(c1ccccc1)c1ccccc1,Potency,[1],inactive
same,outcome,[2],inactive
same,outcome,[3],inactive
same,Potency,[4],inactive
same,Potency,[5],inactive
same,Potency,[6],inactive
same,Potency,[7],inactive
same,Potency,[8],inactive
same,Potency,[9],inactive
same,Potency,[10],7.29 µM (active)
same,Potency,[12],0.0103 µM (active)
same,Potency,[13],inactive
same,Potency,[14],inactive
same,Potency,[15],inactive
same,Potency,[19],inactive
O=S(=O)(O)CCO,Potency,[1],inactive
same,outcome,[2],inactive
same,outcome,[3],inactive
same,Potency,[4],inactive
same,Potency,[5],inactive
same,Potency,[6],inactive
same,Potency,[7],inactive
same,Potency,[8],inactive
same,Potency,[9],inactive
same,Potency,[10],inactive
same,Potency,[11],inactive
same,Potency,[12],inactive
same,Potency,[13],inactive
same,Potency,[14],inactive
same,Potency,[15],inactive
same,Potency,[19],inactive
same,Potency,[18],inactive
Cc1cccc(Oc2ccccc2)c1,Potency,[1],inactive
same,outcome,[2],inactive
same,outcome,[3],inactive
same,Potency,[4],inactive
same,Potency,[5],inactive
same,Potency,[6],inactive
same,Potency,[7],inactive
same,Potency,[8],inactive
same,Potency,[9],inactive
same,Potency,[10],0.001 µM (active)
same,Potency,[11],inactive
same,Potency,[12],inactive
same,Potency,[13],inactive
same,Potency,[15],inactive
same,Potency,[19],inactive
same,Potency,[18],inactive
